Bioassay records from PubChem BioAssay.
Compounds with a hit are over-represented: about 4.6% of the library has one in this group of screens.
NALP3 yeast inh: blocks the NALP3 inflammasome reconstituted in yeast | Yeast reconstituted NLRP3/ASC/caspase-1, beta-gal luminescence, 24 h | AID 2825 | inhibition, % at 10 µM | hit rate 0.39% among 330,000;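 active = inhibition of 50% or more; inactive = inhibition below 50%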;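 note: plate controls were induced DMSO wells for no effect and uninduced yeast grown without galactose for full effect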
SKKanGAS inh: inhibitors of SKKanGAS S. pyogenes growth in kanamycin (SK-promoter or general growth effect) | BacTiter-Glo, 6 h | inhibition, % at 7.5 µM | hit rate 1.3% among 300,000 | AID 1662;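 active = mean replicate score, as percent of positive control median, at least 50; inconclusive = mean below 50 but one replicate at or above 50; inactive = mean and every replicate below 50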;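 note: strain carries kanamycin resistance gene driven by streptokinase promoter and grows in 40 µg/ml kanamycin; loss of luminescence reflects streptokinase promoter inhibition or plain growth inhibition; 0% = median of DMSO wells and 100% = positive control at its reference dose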
TIM10 inh: inhibits growth of TIM10 yeast strain | S. cerevisiae TIM10 strain growth, BacTiter-Glo luminescence, 24 h | inhibition, % at 10 µM | hit rate 1.4% among 330,000 | AID 463195;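 active = inhibition of 40% or more at the single tested concentration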;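 note: wild-type TIM10 isogenic control strain grown at permissive 25 °C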
tim10-1 inh: inhibits growth of tim10-1 mutant yeast | S. cerevisiae tim10-1 ts strain growth, BacTiter-Glo, 24 h | inhibition, % at 20 µM | hit rate 2.2% among 330,000;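 active = inhibition of at least 40%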;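 note: mutant grown at 25 °C; 0% = DMSO wells with yeast and 100% = wells holding no yeast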
PfHsp90 set2: inhibits growth of yeast expressing Plasmodium falciparum Hsp90. AID 504621. hit rate 0.32% among 310,000. S. cerevisiae expressing PfHsp90, BacTiter-Glo ATP, 48 h; yeast lacking PDR1 and PDR3 efflux regulators. inhibition, % at 9.4 µM;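 active = every replicate shows inhibition above about 80%, whatever the replicate mean, limit read from the data; inconclusive = mean inhibition reaches the set limit but some replicate falls short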;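 note: 0% = DMSO neutral controls and 100% = 20 µM radicicol positive controls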
tim23-1 inh: inhibits growth of tim23-1 mutant yeast; S. cerevisiae tim23-1 growth, BacTiter-Glo luminescence, 24 h; inhibition, % at 20 µM; hit rate 1.3% among 330,000;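 active = growth inhibition of the mutant yeast at or above 50%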;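 note: temperature-sensitive mutant grown at 25 °C; plate controls were DMSO-treated mutant yeast for no effect and medium wells lacking yeast for full effect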
Active calls of the source: *; u = inconclusive; x = no result given.

SMILES | NALP3 yeast inh | SKKanGAS inh | TIM10 inh | tim10-1 inh | PfHsp90 set2 | tim23-1 inh
O=C(CSc1cccc[n+]1[O-])Nc1ccccc1C(F)(F)F | -3.6 | x | -3.0 | 10.7 | x | 8.3
CCCCNc1c(-c2cccc(-c3cc(C(C)=O)cs3)c2)nc2ccc(C)cn12 | 22.2 | 52.6* | 17.2 | 31.3 | -5.4 | 26.1
O=C1CSc2ccc(C(=O)Nc3cccc(S(=O)(=O)Nc4ccc(Br)cc4)c3)cc2N1 | 5.9 | 73.2* | 4.3 | -9.2 | x | -2.3
C/C(=N\NC(=O)c1cc2ccccc2cc1O)c1cc2ccccc2o1 | 5.1 | 77.8* | 3.0 | 0.4 | -0.4 | 20.8
CC[C@H](C)/C=C/C1=CC2=C(Cl)C(=O)[C@@]3(C)OC(=O)C(C(=O)[C@H](C)[C@@H](C)O)=C3C2=CO1 | -2.7 | 4.3 | 15.0 | 21.2 | 104.5* | 22.9
O=C(NC(=S)Nc1ccc(F)cc1)C1CCCCC1 | 26.7 | 1.3 | 14.6 | 22.9 | 4.9 | 41.8
COc1ccc(-c2ccc3c(c2)C2CC3CCN2C(=O)C2CCCCC2)cc1 (centres undefined) | x | x | x | x | 5.0 | x
CCOc1cc(/C=N/Nc2ccc(C(=O)O)cc2)ccc1OC(=O)c1ccccc1C | 5.0 | 75.1* | -1.5 | 6.2 | 18.9 | -1.5
Cc1nnc(SCC2=C(C(=O)O)N3C(=O)C(NC(=O)Cn4nc(C(F)F)cc4C)C3SC2)s1 (centres undefined) | -2.5 | 112.3* | 9.0 | 4.2 | -42.5 | 6.3
CCN(CC)C1CC(=O)N(c2ccc(Br)cc2)C1=O (centres undefined) | 11.0 | 2.7 | 25.1 | 28.4 | 112.1* | 30.0
COc1cc(C(=O)N/N=C/c2ccc(OC(=O)c3ccccc3Cl)c(OC)c2)ccc1O | 11.2 | 66.4* | 2.6 | 14.0 | -4.2 | 12.0
Nc1c(-c2ccc(Cl)cc2)cnc2c(-c3ccccc3)cnn12 | 2.9 | -1.5 | -8.6 | -13.1 | 2.4 | -9.9
Cc1occc1C(=O)N/N=C/c1ccc(OCc2ccccc2)cc1 | 17.4 | 1.1 | 5.2 | -9.8 | 7.5 | 17.1
O=C1ON=C(c2cccc([N+](=O)[O-])c2)/C1=C/c1ccc(O)cc1 | 18.6 | 2.2 | 8.0 | 8.7 | -30.7 | 11.5
CCCCCCc1nc2ccccc2c(=O)n1NC(=O)c1c(O)c2c(n(CC(C)C)c1=O)CCCC2 | 1.1 | 57.5* | 6.7 | 0.1 | -24.3 | 18.7
Cc1ncc(CO)c(/C=N/NC(=O)c2cc(Br)ccc2O)c1O | 10.3 | 92.4* | -54.0 | -22.9 | -28.1 | 6.1
Cc1ccc2c(Cl)cc(Cl)c(OCC(=O)NC(C)(C)C)c2n1 | 6.8 | 49.9* | 13.4 | 7.1 | -56.4 | 14.2
COC(=O)c1ccccc1NC(=O)c1nc(S(=O)(=O)Cc2ccccc2)ncc1Cl | 7.8 | 58.4* | 28.4 | 38.3 | -5.4 | 38.4
CC(=O)O[C@H]1CC(=O)OC(C)(C)C2CC(=O)[C@]3(C)C(CC[C@@](C)([C@@H](O[C@@H]4O[C@H](CO)[C@@H](O)[C@H](O)[C@H]4O)c4ccoc4)[C@@]34O[C@@H]4C(=O)O)[C@]21C (some centres undefined) | 2.4 | x | -1.6 | -11.2 | -38.8 | 0.3
FC(F)(F)c1cc(C(F)(F)F)c2ccc(N3CCN(c4ccc(Cl)cc4)CC3)nc2n1 | 11.7 | 0.6 | -29.2 | 18.4 | -10.2 | -36.5
CCOC(=O)c1c(C)[nH]c(C(=O)C(C)OC(=O)c2cccc(OCc3c(C)noc3C)c2)c1C (centres undefined) | -6.4 | 50.1* | 13.5 | 27.2 | -4.5 | 33.1
N#Cc1cccc(S(=O)(=O)NCc2nnc3ccccn23)c1 | 5.6 | x | 6.7 | 7.5 | -3.5 | 13.4
FC(F)(F)c1cc(CCN2C(=S)NC[C@@H]2CC2CCCCC2)cc(C(F)(F)F)c1 | 25.8 | 68.0* | 19.0 | 28.2 | 10.3 | 22.4
c1csc(-c2cn3ccc4ccccc4c3n2)c1 | 27.8 | -0.6 | 19.4 | 36.9 | -30.1 | 20.7
CC(=O)NNC(=S)NC(=O)C(c1ccccc1)c1ccccc1 | 28.3 | 61.3* | 24.7 | 36.0 | 10.0 | 0.4
SMILES | NALP3 yeast inh | SKKanGAS inh | TIM10 inh | tim10-1 inh | PfHsp90 set2 | tim23-1 inh
CCCCCn1c(CN2CCN(c3cc(Cl)ccc3C)CC2)nc2c1c(=O)[nH]c(=O)n2C | 9.4 | 86.2* | 19.5 | 16.9 | 13.9 | 28.0
O=C(N=C1SCC(=O)N1c1ccccc1Cl)c1ccco1 | -4.9 | -1.9 | 24.3 | 30.4 | -9.5 | 12.7
Cn1c(=O)c2c(SCC(=O)N3CCOCC3)nc(-c3ccccc3F)nc2n(C)c1=O | 14.4 | 60.6* | -7.9 | 7.3 | 33.1 | 10.6
CCC(C(=O)N1CCC(N2CCCCC2)CC1)n1nc(C)c2sc3ccccc3c2c1=O (centres undefined) | 15.4 | 52.6* | 5.3 | -1.3 | -1.9 | -9.2
Cc1ccc([N+](=O)[O-])cc1-c1[nH]c(-c2ccc(O)c(O)c2)nc1-c1ccccc1 | 3.6 | 21.0 | 9.2 | 28.2 | x | -9.9
O=C(N/N=C/c1ccccn1)c1cccs1 | 16.1 | -1.4 | 8.4 | -38.7 | 1.8 | 13.2
O=C(Nc1nc(-c2ccccn2)cs1)C1CC1 | 14.2 | 50.6* | 2.5 | 22.8 | -10.3 | 16.5
COc1cc2ccccc2cc1C(=O)Nc1ccc(Cc2ccncc2)cc1 | -0.1 | 26.0 | 33.3 | 30.0 | 11.5 | 37.0
O=C(CCC(=O)Nc1ccc(Br)cc1)N/N=C/c1cc([N+](=O)[O-])ccc1O | 13.3 | 55.6* | -0.3 | -11.1 | 2.5 | -32.9
CC(=O)OCC1=C(C(=O)O)N2C(=O)C(NC(=O)Cn3nc(C(F)F)c(Cl)c3C)C2SC1 (centres undefined) | 17.8 | 109.4* | 3.5 | -3.0 | 56.6 | 7.9
COc1cc2nc(Nc3ccc(C)c(Cl)c3)nc(N)c2cc1OC | 11.5 | -13.0 | 6.8 | 37.1 | 17.5 | 25.1
Cc1nn(C)c(C)c1C1C(C#N)=C(N)OC2=C1C(=O)CCC2 (centres undefined) | 14.8 | -11.5 | 8.0 | 3.3 | 20.0 | 7.6
O=C(CCCOc1ccc(Cl)cc1Cl)N/N=C/c1ccc(Cl)cc1 | 18.4 | -5.4 | 6.7 | 38.7 | -13.1 | 26.1
Cc1cc(C)cc(CC(Cc2nc3ccccc3[nH]2)c2nc3ccccc3[nH]2)c1 (centres undefined) | 14.9 | 56.6* | -23.8 | -15.3 | 7.5 | 2.1
CCOC(=O)C1=C(O)C(=O)N(c2ccc(S(N)(=O)=O)cc2)C1c1ccc(Br)cc1 (centres undefined) | -3.6 | -3.3 | -7.8 | -1.6 | -38.3 | 13.1
Cc1ccc(NC(=O)c2ccc(=O)[nH]n2)cc1S(=O)(=O)Nc1ccc(SC(F)F)cc1 | 0.8 | x | 9.6 | -3.2 | -57.1 | 8.8
C/C(=N\NC(=O)c1c(Cl)c(C)nn1C)c1cccc(NC(=O)c2cccc(F)c2)c1 | 21.9 | 55.4* | 18.9 | 3.4 | -9.3 | 0.9
Cc1c(/C=N/NC(N)=O)c2ccccn2c1C(=O)c1ccncc1 | 0.4 | 1.2 | -7.8 | 9.5 | -27.0 | 13.3
COc1ccc(S(=O)(=O)N(CC(=O)NCc2cccnc2)c2ccc(C)cc2)cc1OC | 27.3 | -2.8 | 14.2 | -3.2 | -6.0 | 5.9
COC(=O)c1cn(C(=O)c2ccc(C)cc2)c2ccccc12 | -6.1 | -10.1 | 31.4 | 24.0 | -9.3 | 17.3
O=C1c2ccccc2C(=O)C1c1ccccn1 | 12.6 | -11.1 | -19.2 | -24.9 | 25.6 | -3.9
CCN(CC)C(=O)Cn1cc(C(=O)C(=O)NCc2ccccn2)c2ccccc21 | 22.7 | -0.9 | 5.9 | 8.3 | 0.8 | -12.8
CC(=O)OCC1=C(C(=O)O)N2C(=O)C(NC(=O)CCn3nc(C)c(Cl)c3C)C2SC1 (centres undefined) | 6.9 | 94.7* | 1.4 | -6.6 | -8.6 | 0.8
CCCCN(CCCC)S(=O)(=O)c1ccc(C(=O)Nc2nnc(CSC)o2)cc1 | 10.4 | 105.8* | 7.2 | 38.1 | -51.0 | 18.0
